Consider 5 compounds from PubChem BioAssay AID485273 (Sanford-Burnham Center for Chemical Genomics, 2010).

Each structure is given as a SMILES string. Screen size: about 330,000 compounds; about 1,500 (0.45%) were called active. Rule as the data show it: active = inhibition above about 45% (passing the limit was not always enough); inconclusive = no clear call, values can overlap the other calls. Shown is part of a subset that was picked to be rich in actives.

Ubiquitin-conjugating enzyme E2 N (Homo sapiens), sequence (P61088 whole entry, looked up): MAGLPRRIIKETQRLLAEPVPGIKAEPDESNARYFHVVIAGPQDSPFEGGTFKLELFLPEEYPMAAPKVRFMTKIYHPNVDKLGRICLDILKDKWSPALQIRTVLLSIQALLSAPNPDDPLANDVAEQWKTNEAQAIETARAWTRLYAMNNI

This test addresses Ubiquitin-conjugating enzyme E2 N (Homo sapiens) (UniProt P61088). The test is described as follows: UBC13 polyubiquitin chain formation inhibitors, primary screen, biochemical, TR-FRET, uHTS (AID 485273). Particulars: at 20 µM, stronger effect = higher value.
As usually defined, the inhibition is the relative decrease from the control value, in per cent. `CNCC(O)c1cc(F)c(OCc2ccccc2)c(OCc2ccccc2)c1F` (stereo not given): the inhibition is 69.2% (active).

For the compound `CCCC[N+]1(C)C2CC(OC(=O)C(CO)c3ccccc3)CC1C1OC12` (stereo not given), the inhibition is 1.6% (inactive).

As for `CCOC(=O)c1c(C)c(C(=O)N2CCC3(CC2)OCCO3)c(C)n1CC`, the inhibition was -14.5% (inactive).

For the compound `CCN(N=Nc1nonc1OC)c1nonc1OC`, the inhibition was -6.3% (inactive).

`O=C1NC(=O)C(CCc2ccccn2)(Cc2cccc(Cl)c2Cl)C(=O)N1c1ccc(Br)cc1` (stereo not given): the inhibition was 0.9% (inactive).
